Hits are enriched below; roughly 4.1% of the tested compounds scored in any of these assays.
TWEAK Fn14 block – blocks TWEAK-Fn14 interaction in a reporter cell assay; AID 1159606; inhibition, % at 10 µM; actives 2% (n = 360,000); TWEAK-stimulated Fn14 reporter cells, luciferase luminescence, 8 h; in the data active = inhibition above about 50%
TROY signal inh – inhibitors of TROY-dependent NF-kB signaling | Q293 LMP1-TROYcd NF-kB luciferase reporter, 4 h | inhibition, % at 10 µM | actives 0.98% (n = 360,000) | AID 1347056;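 active = compounds whose plate-normalised and pattern-corrected inhibition of the luciferase reporter signal at the single screening dose is 50% or more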
MITF TRPM1 inh – reduces MITF-dependent TRPM1 promoter luciferase signal; inhibition, % at 12.5 µM; actives 0.83% (n = 330,000); SK-MEL-5 TRPM1 promoter luciferase, 24 h;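 active = mean inhibition across replicates of 60% or more, whatever share of single replicates reaches that level; inconclusive = some that reach 60%, reason not given; inactive = mean inhibition across replicates below 60%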
Peg3 prom inh – inhibitors of Peg3 promoter; HeLa PEG-Prom luciferase reporter, luminescence, overnight; actives 1.7% (n = 360,000); inhibition, % at 20 µM;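 active = inhibition of at least 50% at 20 µM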
Shn3 inh set2 – inhibitors of Schnurri-3 3'UTR reporter in osteoblasts; Clone20 osteoblast Shn3 3'UTR firefly luciferase, 24 h; inhibition, % at 12.5 µM; actives 0.52% (n = 360,000);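 active = mean inhibition of at least 75% with every replicate also reaching 75%; inconclusive = mean inhibition at least 75% but some replicate below; inactive = mean inhibition below 75%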;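 also: 0% = median of neutral control wells and 100% = pilot-screen positive control compound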
EBV LMP1 NFkB – reduces LMP1-driven NF-kappaB luciferase signal. LMP1-induced NF-kappaB luciferase reporter cells, luminescence. inhibition, % at 12.5 µM. actives 0.69% (n = 350,000). AID 504558; in the data active = inhibition above about 41%; inconclusive = no clear call, values can overlap the other calls;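 also: 0% = neutral control wells and 100% = reference inhibitor control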
Starred values were filed as active, the others as inactive; i = inactive; ? = inconclusive; . = not tested or not shown; ! = not confirmed by another sample.

SMILES	TWEAK Fn14 block	TROY signal inh	MITF TRPM1 inh	Peg3 prom inh	Shn3 inh set2	EBV LMP1 NFkB
CN(Cc1ccccc1)C(=O)c1ccc(NC(=O)Cc2ccc(NC(=O)C3CCCN(C(=O)c4ccccc4)C3)cc2)cc1 (stereo not drawn)	-9	11	14	3	18	2
CSCCC(=O)N1CCCC(N2CCN(c3cccc(C(F)(F)F)c3)CC2)C1 (stereo not drawn)	-6	0	-13	0	0	-6
C=CC[C@H](CC(=O)N(CCO)Cc1ccccc1)C(=O)N[C@@H](COC(=O)[C@@H](CC=C)CC(=O)OC(C)(C)C)Cc1c[nH]c2ccccc12	36	0	8	29	3	2
COc1ccc([C@@H]2C[C@H]3CN(c4ccccc4)C(=O)[C@]34CCCN24)c(OC)c1OC	-10	7	-12	-2	4	11
CC1(C)CC(=O)C=C(NC2=CC3OC(c4ccccc4)OCC3OC2=O)C1 (stereo not drawn)	76*	17	71*	64*	7	-24
CCOc1ccc(N(C(C)C(=O)N2CCCCCC2)S(C)(=O)=O)cc1 (stereo not drawn)	-5	4	17	17	3	71*
CN1OC[C@@H]2CN(S(=O)(=O)c3ccccc3)[C@H](c3ccc(-n4ccnc4)cc3)C[C@@H]21	10	6	.	4	-7	.
O=[N+]([O-])c1ccc(NC(c2ccccc2)c2ccc3cccnc3c2O)cc1 (stereo not drawn)	4	0	74*	58*	91*	57*
COc1cccc(/C(O)=C/c2nc3ccc(C(=O)NCCc4ccc(Cl)cc4)cc3[nH]c2=O)c1	19	-23	45	55*	45	4
COc1ccc(/C=C/C(=O)NC(=S)NNC(=O)c2cnccn2)cc1	-22	17	47	52*	94*	30
COc1ccc(NC(=O)C2Cc3c(-c4ccc5c(c4)OCO5)ccnc3O2)cc1OC (stereo not drawn)	42	35	.	25	78	.
N/C(=N\OC(=O)c1ccc2ccccc2c1)c1ccccn1	96*	86*	36	111*	66	56*
COc1ccc(CCNC(=O)CCC2COc3ccccc3O2)cc1OC (stereo not drawn)	-8	12	6	9	8	1
O=C1C(C=Nc2ccc(F)cc2)=C(O)c2ccccc21	80*	35	-12	-5	-40	-36
COc1cc(-c2cnc3c(NC=O)cc(-c4ccccc4)cn23)cc(OC)c1OC	19	24	.	10	-2	.
CC(=O)c1cccc(NC(=O)c2cccc3c(-c4cnn(C)c4)coc23)c1	26	-2	.	58*	11	.
O=C1OC(/C(=C\Nc2ccc(F)cc2F)[N+](=O)[O-])c2ccccc21 (stereo not drawn)	51*	0	0	18	-7	38
Cc1ccc2c(COC(=O)c3ccccc3F)cc(=O)oc2c1	63*	24	-23	-81	0	-17
COc1ccc(Oc2nc(-c3cccnc3)nc3ccccc23)cc1	-1	14	-11	11	-8	-5
Cc1ccc(OCC(=O)N/N=C/c2ccccc2)c([N+](=O)[O-])c1	-12	-9	-30	-23	19	-11
N#C/C(=C/c1ccc(Sc2nc3ccccc3[nH]2)o1)c1ccccc1F	21	43	5	-45	68	10
COCCNC(=O)c1cccc(Nc2nc(-c3ccccc3)c3cc(Cl)ccc3n2)c1	63*	32	20	53*	0	18
Nc1nc2ccccc2cc1C(=O)NCCCCc1ccccc1	53*	14	.	.	.	.
CC1(C)Cc2c(C#N)c(NCc3ccco3)nc(-c3ccco3)c2CO1	15	-2	-8	-1	-7	-6
O=C(Nc1ccccc1OC(F)F)c1ccc(S(=O)(=O)N2CCCC2)cc1	-6	-13	3	8	10	2
SMILES	TWEAK Fn14 block	TROY signal inh	MITF TRPM1 inh	Peg3 prom inh	Shn3 inh set2	EBV LMP1 NFkB
Fc1ccccc1-c1csc(=Nc2cccnc2)n1CC1CCCO1 (stereo not drawn)	17	-8	5	-4	-35	-3
Cc1nn2c(N3CCN(C)CC3)cc(C(C)(C)C)nc2c1-c1ccccc1	-7	-19	-14	59*	17	-13
C/C(=N\Nc1ncc(Cl)cc1Cl)c1ccc(N2CCOCC2)cc1	62*	55*	-12	-39	-5	-2
C/C(N)=C(/C#N)C(=O)CSc1nnc(-c2ccc3c(c2)OCO3)o1	83*	45	20	-53	7	16
O=C(Cc1ccccc1)O/N=C1\CCCc2ccccc21	0	1	11	10	-1	-4
O=c1c2ccccc2oc2cc(Br)ccc12	-18	-53	-25	-140	-27	1
CCc1ccccc1NC(=O)CNC(=O)c1cccc(S(=O)(=O)N2CCN(Cc3ccccc3)CC2)c1	1	7	-1	31	32	-2
COc1ccccc1OCC(=O)N/N=C/c1c(O)ccc2ccccc12	11	29	48	63*	25	18
Cc1ccc(OCc2nc(-c3ccccc3)no2)cc1	-15	-37	-86	-292	-114	-14
CN1/C(=C\C(=S)NC(=O)c2cccc(Br)c2)C(C)(C)c2ccccc21	72*	37	15	7	77	20
Cc1ccc(NS(=O)(=O)c2ccc3c(c2)NC(=O)CCS3)cc1C	22	4	3	46	34	3
CCOC(=O)c1cc2c(=O)n3cccc(C)c3nc2n(CC2CCCO2)c1=NC(C)=O (stereo not drawn)	92*!	-20	-5	-1	4	5
CN(Cc1ccco1)C(=O)Cn1ncc2c([nH]c3ccccc32)c1=O	19	1	15	4	-16	-5
O=C(O)c1ccc(-n2nc(C(F)(F)F)cc2-c2cccs2)cc1	-8	11	9	8	-17	6
N#CCc1ccnc2ccccc12	3	7	2	2	0	9
Cn1cc(C=O)c(-c2ccc3c(c2)OCCCO3)n1	71*	25	-46	-115	-67	-12
O=C(/C=C/c1ccccc1Cl)c1ccccc(=O)c1O	35	37	6	71*	15	-35
O=C(Nc1ccc(Cl)c([N+](=O)[O-])c1)C(Sc1ccccc1)c1ccccc1 (stereo not drawn)	94*	55*	-4	53*	47	21
COC(=O)c1ccc(C(=O)OC)c(NC(=O)CN2CCN(c3ccccc3)CC2)c1	-10	13	9	31	59	10
CN(C)c1ccc(/C=N\NC(=O)c2csnn2)cc1	71*	19	-22	-116	-21	-3
Cc1ccc(-n2nnc(-c3nccs3)n2)cc1	94*	66*	55	48	-4	58*
O=C1NC[C@H](c2ccccc2)OC(=O)[C@H](Cc2ccc(F)cc2)CC/C=C/C[C@H]1CC(=O)N(CCO)Cc1ccccc1	10	16	15	59*	21	-1
O=C(NC1CCCCC1)NC1CC2CCC(C1)N2Cc1nnnn1Cc1ccc2c(c1)OCO2 (stereo not drawn)	87*	.	11	6	9	1

Screening results from PubChem.
